Source: PubChem BioAssay (NCI)
About 83,000 compounds went through this panel and 20% of them were active in at least one assay; those are over-represented in the sample as a whole.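 Each cell line was grown in a 96-well plate and treated with one concentration of compound for 48 hours. Values below 10 were considered active.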 A number with no mark means an inactive call. Calls of active or inactive are those of the source.

Experiments:
Assay in all cases: NCI-60 one-dose screen, 48 h (100 = growth as untreated, 0 = no growth, -100 = all killed)
Conditions in all cases: 10 µM unless noted
[1] = test system: HCT-15 colon
[2] = test system: HT29 colon
[3] = test system: SNB-75 CNS
[4] = test system: SNB-19 CNS
[5] = test system: U251 CNS
[6] = test system: PC-3 prostate
[7] = test system: SK-MEL-5 melanoma
[8] = test system: UACC-62 melanoma
[9] = test system: LOX IMVI melanoma
[10] = test system: SK-MEL-28 melanoma
[11] = test system: SK-MEL-2 melanoma
[12] = test system: EKVX NSCLC
[13] = test system: SN12C renal
[14] = test system: UO-31 renal
[15] = test system: TK-10 renal
[16] = test system: ACHN renal
[17] = test system: CAKI-1 renal
[18] = test system: A498 renal
[19] = test system: CCRF-CEM leukemia
[20] = test system: MOLT-4 leukemia

| SMILES | growth [1] | growth [2] | growth [3] | growth [4] | growth [5] | growth [6] | growth [7] | growth [8] | growth [9] | growth [10] | growth [11] | growth [12] | growth [13] | growth [14] | growth [15] | growth [16] | growth [17] [%] | growth [18] | growth [19] | growth [20] |
| --- | --- | --- | --- | --- | --- | --- | --- | --- | --- | --- | --- | --- | --- | --- | --- | --- | --- | --- | --- | --- |
| NC(=O)c1ccc2c(c1)OCO2 | 102% | 103% | 84.2% | 109% | 107% | 98.9% | 99.2% | 103% | 95.4% | 108% | 114% | 95.1% | 108% | 102% | 91.7% | 109% | 93.5 | 86.8% | 102% | 105% |
| CCOC(=O)c1cc(/C(=N\O)c2cc(OC)c(OC)c(OC)c2)n2cc(C)cc(C)c12 | 17.9% | 6.89% (active) | 25.1% | 40.5% | 12.6% | 41% | 12.1% | 19.8% | 31.8% | 56.1% | 2.79% (active) | 37.7% | 30.3% | 48.7% | 26.7% | 10.5% | 37.1 | -6.21% (active) | 9.43% (active) | 9.33% (active) |
| COc1ncc(-c2ccc3ncnc(Nc4cccc(Cl)c4)c3c2)cc1NS(=O)(=O)C1CC1 | 27.6% | 29.7% | -1.09% (active) | 49.7% | 59.9% | 24.4% | 37.3% | 25.1% | 34.8% | 39.4% | 36.5% | 12.3% | 31.2% | 22.5% | 1.03% (active) | 23.9% | 27.8 | 15.7% | 33.2% | -0.986% (active) |
| C#CCN1C(=O)/C(=c2\sc3n(c2=O)C2C(NN=3)N(CC)C(=O)N2CC)c2ccccc21 (configuration not stated) | 16% | 7.7% (active) | -25.2% (active) | 28% | 11.2% | 22.7% | 12.4% | 25.2% | 27.1% | 43.4% | 45.1% | 64.9% | 32.4% | 40.1% | 39.7% | 19.8% | 23.5 | -33.8% (active) | – | 20.9% |
| C=C1C(=O)O[C@H]2[C@H]1CC/C(Cn1cc(-c3ccc(N)cc3)nn1)=C\CC[C@@]1(C)O[C@@H]21 | -46.9% (active) | -59.4% (active) | 25.6% | 61.3% | 34.1% | 24.1% | 35.3% | -37.4% (active) | -63.6% (active) | -17% (active) | 41.9% | -19.9% (active) | -7.63% (active) | -74.3% (active) | 17.9% | 3.22% (active) | 16.7 | 44.1% | -17.7% (active) | 5.77% (active) |
| Cc1nc2scc(-c3ccccc3)n2c(=O)c1CCO | 96.1% | 103% | 71.6% | 98.3% | 103% | 87.7% | 100% | 97.6% | 92.3% | 113% | 124% | 92.3% | 98.8% | 72.5% | 99.9% | 98.9% | 80.5 | 86.8% | 103% | 106% |
| C=C1C(=O)O[C@H]2[C@H]1CC/C(COC(=O)NCc1cc(OC)c(OC)c(OC)c1)=C\CC[C@@]1(C)O[C@@H]21 | 42.3% | 21.4% | 83.8% | 72.8% | 81.3% | 66.1% | 95.2% | 38.8% | 54.3% | 63.2% | 73.8% | 75.8% | 47.6% | 70.6% | 51.6% | 45.5% | 54.1 | 109% | 6.67% (active) | 54.1% |
| CN(C)c1nc(N)c(N=O)c(N)n1 | 111% | 117% | 98.5% | 112% | 103% | 99.4% | 110% | 103% | 99.1% | 114% | 104% | 111% | 110% | 101% | 110% | 109% | 103 | 76.1% | 112% | 105% |
| COc1ccc(/C=C(\C#N)c2ccc([N+](=O)[O-])cc2)c2ccccc12 | 75.7% | 76.8% | -16% (active) | 24.3% | 27% | 62.5% | 74.9% | 37.1% | 70.2% | 59.2% | 59.8% | 52.9% | 41.4% | 66.5% | 88.1% | 37.9% | – | 60% | 83% | 88.3% |
| COc1cccc2cc(-c3cc4ccccc4[nH]3)/c(=N/C(=S)Nc3ccccc3)oc12 | 89.2% | 81.8% | -45.3% (active) | 66.1% | 77% | 68.8% | 76.1% | 76% | 80% | 80.1% | 91.5% | 87.3% | 80.6% | 81.5% | 102% | 41.2% | 41 | 92.4% | – | 105% |
| CCCCCCCCCCCCCCCCCCOc1cccc(CCOP(=O)(O)OCC[N+](C)(C)C)c1 | 87% | 73.7% | 83.1% | 83.6% | 67.7% | 2.55% (active) | 91.1% | 85.2% | 77.3% | 94.2% | 90.4% | 97% | 91.1% | 91.5% | 36.5% | 95.8% | 55.3 | 99.2% | – | 104% |
| Nc1ccc(S(=O)(=O)c2ccc(Cl)cc2)cc1 | 97.8% | 98.1% | 79.7% | 93.9% | 105% | 89.7% | 95.2% | 85.8% | 95.6% | 102% | 98.4% | 94.7% | 95.3% | 86.4% | 96.4% | 97.1% | 93.6 | 108% | 111% | 103% |
| O=C(Cc1n[nH]c(=O)c2ccccc12)OCc1c(Cl)cccc1Cl | 43.6% | 51.4% | 90% | 105% | 54% | 80.5% | 56.9% | 70.4% | 47.1% | 112% | 35.5% | 154% | 102% | 103% | 99% | 74.7% | – | 91.3% | 61% | 32.9% |
| COc1cc(/C=C/C(=O)c2ccccc2O)ccc1OCCCOc1cc2c(cc1OC)C(=O)N1CCC[C@H]1C=N2 | -3.51% (active) | -41.4% (active) | -57.7% (active) | -1.67% (active) | -74.7% (active) | 10.7% | -76.5% (active) | -82.4% (active) | -60.8% (active) | -64.3% (active) | -61.1% (active) | 19.7% | 6.22% (active) | -54.5% (active) | -27.9% (active) | -13.8% (active) | – | -68.4% (active) | 5.24% (active) | -11.2% (active) |
| COc1cc2oc(-c3cccc(NC(=O)Nc4ccc5c(c4)OCO5)c3)cc(=O)c2c(OC)c1OC | 42.1% | 48.2% | 21.4% | 83.5% | 62.1% | 45.6% | 45.6% | 62.1% | 38.9% | 74.2% | 71.7% | 86.2% | 49.5% | 17.8% | 56% | 47.1% | 48.6 | 77.1% | – | 54.8% |
| COc1ccc(NC(=S)/N=c2\oc3c(OC)cccc3cc2-c2cc3ccccc3[nH]2)cc1 | 84.1% | 82.8% | -12.2% (active) | 57.8% | 75.7% | 58.4% | 72.1% | 76.4% | 76.8% | 69.9% | 90.2% | 79.6% | 84.7% | 95.2% | 96% | 44.8% | 28.3 | 87.9% | – | 99.1% |
